Results taken from article PMC4552634, “A New Set of Chemical Starting Points with Plasmodium falciparum Transmission-Blocking Potential for Antimalarial Drug Discovery” (PLoS ONE, 2015).
Like-named read-outs stand apart in the source and are kept apart here. Screen size: about 13,000 compounds; about 3,200 (25%) showed an effect of 50% or more. This is one part of the list.

Test system: P. falciparum stage V gametocytes
Set-up: BacTiter-Glo ATP luminescence viability of purified stage V gametocytes in 384-well plates, per cent inhibition versus DMSO
Details: 48 h, 5 µM, inhibitor

SMILES	% Inhibition	% Inhibition (% Inhibition)
CCN(C(=O)c1ccc(NC(=O)c2cccs2)cc1)c1nc2c(C)cccc2s1 [TCMDC-125338]	37.84%	
O=C(C1CCCCC1)N1CCOC(CCN2CCC(c3ccccc3)CC2)(c2ccc(Cl)c(Cl)c2)C1 (stereo not drawn) [TCMDC-135329]	-33.1%	
O=C(CCC1CCCCC1)NCCNc1cccc2ccccc12 [TCMDC-124017]	107.9%	
COc1ccc2nccc([C@@H](O)CN3CCC(NCCOc4ccncc4)CC3)c2c1 [TCMDC-140574]	11.37%	
COc1ccc(NC(=O)Nc2cc(C)nc3ccccc23)cc1Cl [TCMDC-139820]	-57.55%	
CC(C)(C)c1nn(-c2ccccc2)c2[nH]c(=O)c(CNC3CCCCC3)cc12 [TCMDC-123551]	7.742%	
O=C(C=CC(=O)N1CCCCC1)NCc1ccccc1 [TCMDC-131645]	19.39%	
CC(C)(C)c1ccc(-c2nnc(N)nc2N)cc1 [TCMDC-137284]	-12.55%	
CCc1c[nH]c2c(N3CCCS3(=O)=O)cc(C(=O)N[C@@H](Cc3ccccc3)[C@H](O)CNC3CCCCC3)cc12 [TCMDC-135169]	49.22%	
COc1ccc(-c2ccc(NC(=O)c3cccc(Cl)c3)cc2)cc1CNC(C)C [TCMDC-132524]	39.19%	
Cc1cccc2nc(-c3ccc(-c4ccc(CNCCc5ccncc5)cc4)cc3)[nH]c12.O=C(O)C(F)(F)F [TCMDC-132855]	4.84%	
NC(=O)c1cccc(C(=O)Nc2cccc(-c3ccc(-c4nc5ccc(C(F)(F)F)cc5[nH]4)cc3)c2)c1 [TCMDC-132202]	-50.53%	
NC(=O)c1ccc2[nH]cc(C3CCN(CC4CCC(NC(=O)/C=C/c5ccc(Cl)c(Cl)c5)CC4)CC3)c2c1 (stereo not drawn) [TCMDC-139885]		5.306%
Cc1cccc2[nH]c(-c3ccc(-c4cccc(NC(=O)c5cnn6cccnc56)c4)cc3)nc12 [TCMDC-136865]	23.94%	
COc1cc(C(=O)Nc2cccc(-c3cn4cccc(C)c4n3)c2)cc(OC)c1OC [TCMDC-123644]	23.2%	
Cc1cccc2nc(-c3ccc(-c4cccc(CNCCNC(=O)c5ccnn5C)c4)cc3)[nH]c12.O=C(O)C(F)(F)F [TCMDC-133011]	85.89%	
CCc1ccccc1NC(=O)CN1CCN(c2ncnc3scc(-c4ccc(F)cc4)c23)CC1 [TCMDC-125248]	-17.47%	
O=C(NCCCCN1CCC(C(c2ccccc2)c2ccccc2)CC1)c1ccc(NC(=O)c2ccc(Cl)cc2)cc1 [TCMDC-138332]	-3.792%	
COc1ccc2nc3cc(Cl)ccc3c(NCCNCC(O)CO)c2n1 (stereo not drawn) [TCMDC-137938]	74.53%	
O=C(C=Cc1ccc(F)c(Br)c1)NC1CCC(CN2CCC(c3c[nH]c4ccccc34)CC2)CC1 (stereo not drawn) [TCMDC-139908]		99.67%
O=C(Nc1ccc(Br)cc1)N(CCN1CCOCC1)CC(O)COCc1ccc(Cl)c(Cl)c1 (stereo not drawn) [TCMDC-141490]	5.181%	
Cc1ccc2[nH]cc(C3CCN(CC4CCC(NC(=O)/C=C/c5ccc(Cl)c(Cl)c5)CC4)CC3)c2c1 (stereo not drawn) [TCMDC-139629]		74.07%
Cc1ccc(C)c2sc(N3CCN(C(=O)c4ccc([N+](=O)[O-])o4)CC3)nc12 [TCMDC-124315]	103%	

SMILES	% Inhibition	% Inhibition (% Inhibition)
CCCCc1ccc(NC(=O)Nc2cccc(CCNCc3ccccc3)c2)cc1 [TCMDC-141911]	-36.83%	
Oc1ccc(CNCC2CCN(CC3CCCCC3)CC2)cc1 [TCMDC-141676]	-27.61%	
CC(C)(C)c1ccc(NC(=O)c2cccc(CN3CCCN(Cc4ccc(F)cc4)CC3)c2)cc1 [TCMDC-135985]	-30.03%	
CCCCCCNc1c2ccccc2nc2ccccc12 [TCMDC-123957]	-50.01%	
CN1CCc2ccc(NC(=O)Nc3cccc(C(=O)c4ccccc4)c3)cc2C1 [TCMDC-139177]	-22.18%	
O=C(Nc1cccc(Cl)c1)N(CCCn1ccnc1)Cc1csc(-c2ccc(CNCc3ccccc3)cc2)n1 [TCMDC-141796]	19.94%	
CC(=O)Nc1ccc(CN(Cc2cccc(OC(C)(C)C)c2)Cc2ccc3c(c2)OCCO3)cc1 [TCMDC-136613]	87.49%	
Clc1ccc(C2CCN(CCCOc3ccc4c(c3)CCNCC4)CC2)cc1 [TCMDC-141782]	72%	
Clc1ccc2c(NCCNc3ccnc4cc(Cl)ccc34)ccnc2c1 [TCMDC-137882]	57.8%	
NC(=O)c1ccc2[nH]cc(C3CCN(CC4CCC(NC(=O)/C=C/c5ccc(Cl)c(Cl)c5)CC4)CC3)c2c1 (stereo not drawn) [TCMDC-139886]		70.38%
OC(CN1c2ccccc2Sc2ccccc21)CN(C1CCCCC1)C1CCCCC1 (stereo not drawn) [TCMDC-125553]	51.78%	
COc1ccc(-c2ccc(NC(=O)c3cccc(C#N)c3)cc2)cc1CN1CCN(C)CC1 [TCMDC-132532]	1.481%	
CC(=O)Nc1ccc2[nH]cc(C3CCN(CC4CCC(NC(=O)/C=C/c5ccc(Cl)c(Cl)c5)CC4)CC3)c2c1 (stereo not drawn) [TCMDC-139852]		29.73%
O=C(/C=C/c1ccc(Cl)c(Cl)c1)NC1CCC(CN2CCC(c3c[nH]c4cc(C(F)(F)F)ccc34)CC2)CC1 (stereo not drawn) [TCMDC-139869]		50.13%
COc1ccc2nccc([C@@H](O)CN3CCC(NC(=O)/C=C/c4cc(F)cc(Br)c4)CC3)c2c1 [TCMDC-141031]	-7.765%	
COc1ccccc1CCNc1nc(C)cc(N[C@@H](CC(C)C)C(=O)NCCc2ccccc2)n1 [TCMDC-134807]	30.27%	
O=C(CC1NC(=O)c2ccccc21)Nc1ccc(-c2cccc(-c3nc4ccc(C(F)(F)F)cc4[nH]3)c2)cc1 (stereo not drawn) [TCMDC-137092]	-11.47%	
O=C(Nc1ccccc1)N(Cc1ccc(-c2ccc(CNCc3ccc4c(c3)OCO4)cc2)cc1)C1CCN(Cc2ccccc2)CC1 [TCMDC-140604]	20.36%	
O=C(C=Cc1ccc(F)c(Br)c1)NC1CCC(CN2CCC(c3c[nH]c4ccccc34)CC2)CC1 (stereo not drawn) [TCMDC-139919]		-60.64%
Cc1onc(-c2ccccc2)c1-c1nc(NC2CCCC(C)C2)no1 (stereo not drawn) [TCMDC-134202]	-14.49%	
N#CCOc1c(C2CCN(CCCCNC(=O)c3ccc(-c4ccc(C(F)(F)F)cc4)cc3)CC2)ccc2c1CCCC2 [TCMDC-138769]	92.11%	
CC[C@H]1CN2CC[C@@H]1C[C@H]2[C@H](O)c1cc(N2CCC(c3ccccc3)CC2)nc2ccc(OC)cc12 [TCMDC-141435]	91.21%	
CC(C)Nc1cc(C(=O)N[C@@H](Cc2ccccc2)[C@H](O)CNCc2cccc(C(F)(F)F)c2)c(F)c(N2CCCCS2(=O)=O)c1 [TCMDC-135538]	3.895%	

SMILES	% Inhibition	% Inhibition (% Inhibition)
COc1ccc(C(=O)N2CCc3cc4nccc(N5CCN6CCC[C@H]6C5)c4cc32)cc1 [TCMDC-140035]	84.78%	
COc1cc(F)c2ncc(Cl)c(C(O)CN3CCC(NC(=O)c4ccc5c(n4)NC(=O)CO5)CC3)c2c1 (stereo not drawn) [TCMDC-135912]	-16.65%	
O=C(/C=C/c1ccc(Cl)c(Cl)c1)NCCCCCN1[C@@H]2CC[C@H]1CC(c1c[nH]c3ccc(O)cc13)C2 (stereo partly drawn) [TCMDC-139295]		11.46%
Cc1cc(NN=Cc2ccccc2F)c2ccccc2n1 [TCMDC-123982]	-9.703%	
CCCc1cc(NC2CCN(C)CC2)nc(Nc2ccc(C)cc2)n1 [TCMDC-134003]	32.47%	
CCCc1ccc(NC(=O)c2ccc(CN3CCCN(Cc4cccc(O)c4)CC3)cc2)cc1 [TCMDC-136421]	2.458%	
COc1ccc2nccc([C@@H](O)CN3CCC(NCc4cc5c(Cl)cc(Cl)cc5[nH]4)CC3)c2c1 [TCMDC-140649]	102.2%	
CCOc1cc(C(=O)NCC2CCN(CC3CCCCC3)CC2)ccc1-c1nc2ccc(Cl)cc2[nH]1 [TCMDC-140914]	-32.49%	
Cc1cc(N2CCN(C)CC2)nc2ccc(NC(=O)c3cccc(N(C)C)c3)cc12 [TCMDC-124449]	4.693%	
COc1ccc(CN=C(N)Nc2nc(-c3ccc(OCCCn4ccnc4)cc3)cs2)cc1 [TCMDC-138934]	9.829%	
CC1CCCN(Cc2cc(Cl)cc(Cl)c2O)C1 (stereo not drawn) [TCMDC-125392]	14.71%	
COc1ccc(NC(=O)Nc2nc3ccccc3s2)cc1N1CCN(C)CC1 [TCMDC-139872]	-6.741%	
C=C[C@H]1CN2CC[C@@H]1C[C@H]2[C@H](O)c1cc(-c2ccc(F)cc2)nc2ccc(OC)cc12 [TCMDC-141374]	31.93%	
COc1ccc(CCNCc2ccc3nc(N)cc(C)c3c2)cc1 [TCMDC-138093]	96.45%	
COc1ccc2nccc([C@@H](O)CN3CCC(NC(=O)CCC(=O)c4cc(C(C)(C)C)ccc4OC)CC3)c2c1 [TCMDC-141108]	21.12%	
CCc1c(CCNCCCCCCNC(C)(C)Cc2ccc3c(c2CC)OCO3)ccc(OC)c1OC [TCMDC-132055]	110.7%	
CCCC/C=C(\Cl)c1ccc(O)c2c1C[C@H]1C[C@H]3[C@H](N(C)C)C(=O)C(C(N)=O)=C(O)[C@@]3(O)C(=O)C1=C2O [TCMDC-138656]	85.94%	
O=C(/C=C/c1ccc(Cl)c(Cl)c1)NC1CCC(CN2CCC(c3c[nH]c4cc(C(F)(F)F)ccc34)CC2)CC1 (stereo not drawn) [TCMDC-139868]		4.839%
O=C(/C=C/c1ccc(Cl)cc1)NC1CCC(CN2CCC(c3c[nH]c4ccccc34)CC2)CC1 (stereo not drawn) [TCMDC-139716]		101.2%
Cc1ccc(NC(=O)c2ccc3ncccc3c2)cc1OC1CCN(C(C)C)C1 (stereo not drawn) [TCMDC-133739]	24.97%	
Cc1ccc2[nH]cc(C3CCN(CC4CCC(NC(=O)/C=C/c5ccc(Cl)c(Cl)c5)CC4)CC3)c2c1 (stereo not drawn) [TCMDC-139630]		-23.48%
Cc1cc(C=C(P(=O)(OC(C)C)OC(C)C)P(=O)(OC(C)C)OC(C)C)c2ccccc2c1O [TCMDC-138940]	80.96%	
CC(=O)Nc1ccc2[nH]cc(C3CCN(CC4CCC(NC(=O)/C=C/c5ccc(Cl)c(Cl)c5)CC4)CC3)c2c1 (stereo not drawn) [TCMDC-139851]		9.174%
